# Laboratory results published in paper PMC7862700, “An all-to-all approach to the identification of sequence-specific readers for epigenetic DNA modifications on cytosine”.
# Experiments:
# Assay in all cases: DAPPL (digital affinity profiling via proximity ligation, sequencing); 10 mM Tris-HCl pH 7.5, 50 mM NaCl, 1 mM DTT, 4% glycerol, room temperature, 30 min; GST-TFs on glutathione beads, 16-mer random dsDNA library, 0.1% formaldehyde crosslink after washing; high values mean tight binding
# FEV = molecular target: T1, FEV (Homo sapiens, UniProt Q99581 1-238); settings: protein: recombinant; tags: N-terminal GST; dsDNA, one strand shown
# T1 sequence: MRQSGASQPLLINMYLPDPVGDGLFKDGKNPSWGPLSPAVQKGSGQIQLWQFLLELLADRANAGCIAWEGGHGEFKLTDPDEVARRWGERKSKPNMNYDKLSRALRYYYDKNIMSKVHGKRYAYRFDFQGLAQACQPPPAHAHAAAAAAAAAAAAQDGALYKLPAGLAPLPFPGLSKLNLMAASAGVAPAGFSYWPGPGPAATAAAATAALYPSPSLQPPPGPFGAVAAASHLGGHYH
# How it was run: (§1)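 Sequencing on an Illumina NextSeq500 followed washing, crosslinking with 0.1% formaldehyde, proximity ligation (BsaI/T4 ligase, 1 h, 37 °C) and PCR amplification of pools that had been incubated for 30 min at room temperature with 200 nmole of a random double-stranded 16-mer DNA library in Tris/NaCl/DTT/glycerol buffer. Each pool held DNA-barcoded human transcription factors, expressed in yeast as GST fusions and captured on glutathione beads, plus a tag-only sample. Binding signal is a hexamer's read frequency for a factor divided by its frequency in the tag-only sample.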
# ETV5 = ETV5 (Homo sapiens, UniProt P41161 1-510); settings: protein: recombinant; tags: N-terminal GST; dsDNA, one strand shown
# Chain of ETV5 (P41161 whole entry): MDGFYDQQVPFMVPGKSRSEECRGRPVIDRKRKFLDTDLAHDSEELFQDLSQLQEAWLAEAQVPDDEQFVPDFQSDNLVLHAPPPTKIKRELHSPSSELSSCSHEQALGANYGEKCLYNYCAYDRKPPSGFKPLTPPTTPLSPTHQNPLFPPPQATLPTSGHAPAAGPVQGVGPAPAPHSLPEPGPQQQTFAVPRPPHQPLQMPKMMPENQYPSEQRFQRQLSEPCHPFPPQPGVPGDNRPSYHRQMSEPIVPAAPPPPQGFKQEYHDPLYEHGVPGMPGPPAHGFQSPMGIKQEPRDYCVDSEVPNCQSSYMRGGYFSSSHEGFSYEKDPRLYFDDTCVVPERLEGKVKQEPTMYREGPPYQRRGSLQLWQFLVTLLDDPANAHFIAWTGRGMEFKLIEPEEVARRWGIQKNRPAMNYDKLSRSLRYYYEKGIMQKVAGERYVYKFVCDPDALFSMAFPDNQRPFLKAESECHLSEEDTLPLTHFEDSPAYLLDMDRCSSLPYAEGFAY
# How it was run: as §1
# HSF1 = HSF1 (Homo sapiens, UniProt Q00613 1-529); settings: protein: recombinant; tags: N-terminal GST; chain copies: 3; dsDNA, one strand shown
# Chain of HSF1 (Q00613 whole entry): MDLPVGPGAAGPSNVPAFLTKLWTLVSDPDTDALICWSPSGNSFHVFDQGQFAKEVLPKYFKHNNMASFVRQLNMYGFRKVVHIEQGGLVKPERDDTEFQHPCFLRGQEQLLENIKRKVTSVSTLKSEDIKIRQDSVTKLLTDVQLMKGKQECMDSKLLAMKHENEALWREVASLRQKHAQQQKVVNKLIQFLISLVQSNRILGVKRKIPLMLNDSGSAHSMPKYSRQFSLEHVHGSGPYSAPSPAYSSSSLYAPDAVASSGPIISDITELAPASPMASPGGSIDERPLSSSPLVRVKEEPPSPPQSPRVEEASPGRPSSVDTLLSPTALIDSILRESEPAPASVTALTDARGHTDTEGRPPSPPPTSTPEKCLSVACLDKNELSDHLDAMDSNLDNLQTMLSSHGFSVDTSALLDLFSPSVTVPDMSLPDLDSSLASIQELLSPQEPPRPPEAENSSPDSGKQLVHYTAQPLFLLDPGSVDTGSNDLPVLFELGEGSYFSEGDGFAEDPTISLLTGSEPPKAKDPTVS
# How it was run: as §1
# SPIC = molecular target: T2, SPIC (Homo sapiens, UniProt Q8N5J4 1-248); settings: protein: recombinant; tags: N-terminal GST; dsDNA, one strand shown
# T2 sequence: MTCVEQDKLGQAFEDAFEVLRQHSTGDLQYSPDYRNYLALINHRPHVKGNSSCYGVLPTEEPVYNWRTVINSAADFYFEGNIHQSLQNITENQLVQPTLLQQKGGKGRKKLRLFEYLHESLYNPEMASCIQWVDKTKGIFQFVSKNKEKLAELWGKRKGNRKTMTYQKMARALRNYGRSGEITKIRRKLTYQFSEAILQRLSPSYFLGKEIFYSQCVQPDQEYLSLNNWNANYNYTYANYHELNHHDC
# How it was run: as §1
# ELF4 = ELF4 (Homo sapiens, UniProt Q99607 1-663); settings: protein: recombinant; tags: N-terminal GST; dsDNA, one strand shown
# Chain of ELF4 (Q99607 whole entry): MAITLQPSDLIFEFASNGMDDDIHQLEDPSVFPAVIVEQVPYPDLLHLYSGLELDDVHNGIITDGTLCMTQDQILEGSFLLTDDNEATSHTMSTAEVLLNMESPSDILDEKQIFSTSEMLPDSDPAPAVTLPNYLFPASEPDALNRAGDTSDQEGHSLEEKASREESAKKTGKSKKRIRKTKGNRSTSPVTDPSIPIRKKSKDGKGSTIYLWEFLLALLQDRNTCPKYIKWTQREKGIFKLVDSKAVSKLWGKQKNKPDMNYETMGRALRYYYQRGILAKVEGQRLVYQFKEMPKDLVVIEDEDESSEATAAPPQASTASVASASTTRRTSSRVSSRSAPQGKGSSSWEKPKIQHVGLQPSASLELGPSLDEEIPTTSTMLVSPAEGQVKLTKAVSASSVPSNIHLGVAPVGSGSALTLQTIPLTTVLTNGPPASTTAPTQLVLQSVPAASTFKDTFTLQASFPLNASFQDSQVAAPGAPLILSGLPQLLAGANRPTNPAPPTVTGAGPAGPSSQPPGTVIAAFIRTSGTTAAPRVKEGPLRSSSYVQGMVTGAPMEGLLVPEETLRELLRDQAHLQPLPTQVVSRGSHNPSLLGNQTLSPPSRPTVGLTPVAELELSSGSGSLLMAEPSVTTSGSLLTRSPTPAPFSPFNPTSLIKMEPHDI
# How it was run: as §1
# ELK4 = molecular target: T3, ELK4 (Homo sapiens, UniProt P28324-2 1-405); settings: protein: recombinant; tags: N-terminal GST; dsDNA, one strand shown
# T3 sequence: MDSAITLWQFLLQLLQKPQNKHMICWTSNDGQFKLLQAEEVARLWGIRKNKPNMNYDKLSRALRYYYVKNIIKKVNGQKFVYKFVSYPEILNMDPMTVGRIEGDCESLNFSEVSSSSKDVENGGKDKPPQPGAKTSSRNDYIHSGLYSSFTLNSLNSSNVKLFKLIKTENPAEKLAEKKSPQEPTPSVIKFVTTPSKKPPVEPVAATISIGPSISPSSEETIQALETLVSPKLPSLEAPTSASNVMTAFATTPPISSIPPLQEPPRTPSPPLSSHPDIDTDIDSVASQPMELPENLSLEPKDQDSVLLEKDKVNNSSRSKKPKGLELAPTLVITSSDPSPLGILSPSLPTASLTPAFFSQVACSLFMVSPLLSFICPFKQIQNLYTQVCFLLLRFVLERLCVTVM
# How it was run: as §1
# ETV2 = molecular target: T4, ETV2 (Homo sapiens, UniProt O00321 1-342); settings: protein: recombinant; tags: N-terminal GST; dsDNA, one strand shown
# T4 sequence: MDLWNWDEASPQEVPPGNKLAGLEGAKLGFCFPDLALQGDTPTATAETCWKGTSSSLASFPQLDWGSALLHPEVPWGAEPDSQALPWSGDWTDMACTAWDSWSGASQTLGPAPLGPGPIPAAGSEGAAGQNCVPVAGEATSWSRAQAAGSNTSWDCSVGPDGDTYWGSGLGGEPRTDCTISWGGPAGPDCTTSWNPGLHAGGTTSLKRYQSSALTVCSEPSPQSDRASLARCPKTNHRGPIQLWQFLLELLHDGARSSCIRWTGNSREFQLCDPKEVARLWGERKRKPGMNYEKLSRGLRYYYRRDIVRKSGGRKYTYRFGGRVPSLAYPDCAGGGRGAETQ
# How it was run: as §1
# ELF3 = molecular target: T5, ELF3 (Homo sapiens, UniProt P78545 1-371); settings: protein: recombinant; tags: N-terminal GST; dsDNA, one strand shown
# T5 sequence: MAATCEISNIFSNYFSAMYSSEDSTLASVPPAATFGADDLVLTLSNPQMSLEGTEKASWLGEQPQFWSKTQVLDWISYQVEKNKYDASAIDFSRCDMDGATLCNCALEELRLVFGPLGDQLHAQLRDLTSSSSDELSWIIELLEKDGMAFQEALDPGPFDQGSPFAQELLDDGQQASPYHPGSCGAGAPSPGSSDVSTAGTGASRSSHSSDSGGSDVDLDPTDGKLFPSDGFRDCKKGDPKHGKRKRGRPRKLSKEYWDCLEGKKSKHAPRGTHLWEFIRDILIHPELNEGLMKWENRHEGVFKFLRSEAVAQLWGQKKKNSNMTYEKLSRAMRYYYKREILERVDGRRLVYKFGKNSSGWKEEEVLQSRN
# How it was run: as §1
# CRX = CRX (Homo sapiens, UniProt O43186 1-299); settings: protein: recombinant; tags: N-terminal GST; dsDNA, one strand shown
# Chain of CRX (O43186 whole entry): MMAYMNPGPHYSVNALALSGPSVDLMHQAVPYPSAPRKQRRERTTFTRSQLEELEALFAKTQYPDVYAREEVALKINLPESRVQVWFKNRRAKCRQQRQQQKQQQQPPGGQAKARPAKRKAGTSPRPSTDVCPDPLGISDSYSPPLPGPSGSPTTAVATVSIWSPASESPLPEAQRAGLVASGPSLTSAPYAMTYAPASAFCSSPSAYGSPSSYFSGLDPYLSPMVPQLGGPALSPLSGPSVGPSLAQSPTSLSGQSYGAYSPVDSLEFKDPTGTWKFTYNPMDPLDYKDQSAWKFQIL
# How it was run: as §1
# ETV1 = ETV1 (Homo sapiens, UniProt P50549 1-477); settings: protein: recombinant; tags: N-terminal GST; dsDNA, one strand shown
# Chain of ETV1 (P50549 whole entry): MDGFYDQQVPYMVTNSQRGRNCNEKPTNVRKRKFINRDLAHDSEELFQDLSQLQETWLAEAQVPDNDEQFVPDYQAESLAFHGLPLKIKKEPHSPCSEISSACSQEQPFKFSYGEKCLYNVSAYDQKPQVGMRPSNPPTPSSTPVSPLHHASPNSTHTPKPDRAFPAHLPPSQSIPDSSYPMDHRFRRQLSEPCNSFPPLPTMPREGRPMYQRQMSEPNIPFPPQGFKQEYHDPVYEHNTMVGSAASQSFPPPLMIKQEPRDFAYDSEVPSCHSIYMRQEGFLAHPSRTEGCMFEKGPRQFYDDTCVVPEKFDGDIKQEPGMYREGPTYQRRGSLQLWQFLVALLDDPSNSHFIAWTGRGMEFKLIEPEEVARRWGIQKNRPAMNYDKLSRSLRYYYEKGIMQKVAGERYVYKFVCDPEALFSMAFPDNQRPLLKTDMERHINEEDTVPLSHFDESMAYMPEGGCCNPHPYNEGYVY
# How it was run: as §1
# ERF = molecular target: T6, ERF (Homo sapiens, UniProt P50548 1-548); settings: protein: recombinant; tags: N-terminal GST; dsDNA, one strand shown
# T6 sequence: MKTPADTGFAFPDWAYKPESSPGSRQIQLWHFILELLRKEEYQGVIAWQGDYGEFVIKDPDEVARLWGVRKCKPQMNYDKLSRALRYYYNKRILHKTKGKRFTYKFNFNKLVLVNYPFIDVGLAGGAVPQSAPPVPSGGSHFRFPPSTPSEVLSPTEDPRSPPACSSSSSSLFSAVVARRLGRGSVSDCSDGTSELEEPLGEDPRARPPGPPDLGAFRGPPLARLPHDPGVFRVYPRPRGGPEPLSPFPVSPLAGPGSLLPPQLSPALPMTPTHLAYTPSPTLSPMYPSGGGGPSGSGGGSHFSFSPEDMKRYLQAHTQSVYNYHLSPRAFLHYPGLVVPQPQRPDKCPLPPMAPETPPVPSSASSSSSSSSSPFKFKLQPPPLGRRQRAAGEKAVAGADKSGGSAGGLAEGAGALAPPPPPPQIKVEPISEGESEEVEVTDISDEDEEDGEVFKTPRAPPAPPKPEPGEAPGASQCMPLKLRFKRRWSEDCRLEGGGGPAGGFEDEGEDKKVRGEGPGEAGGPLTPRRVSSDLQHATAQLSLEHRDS
# How it was run: as §1
# ETV3L = molecular target: T7, ETV3L (Homo sapiens, UniProt Q6ZN32 1-361); settings: protein: recombinant; tags: N-terminal GST; dsDNA, one strand shown
# T7 sequence: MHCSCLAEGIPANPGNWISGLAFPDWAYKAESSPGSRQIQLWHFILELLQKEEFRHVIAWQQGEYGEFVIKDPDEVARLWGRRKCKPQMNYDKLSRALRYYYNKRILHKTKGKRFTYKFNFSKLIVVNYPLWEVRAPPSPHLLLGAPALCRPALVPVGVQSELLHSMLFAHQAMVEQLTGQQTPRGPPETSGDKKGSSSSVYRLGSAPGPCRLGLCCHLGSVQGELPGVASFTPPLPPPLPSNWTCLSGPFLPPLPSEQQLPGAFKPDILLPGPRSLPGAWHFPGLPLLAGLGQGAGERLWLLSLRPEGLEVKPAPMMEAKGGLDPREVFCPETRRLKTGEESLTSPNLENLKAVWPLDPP
# How it was run: as §1
# ETS2 = molecular target: T8, ETS2 (Homo sapiens, UniProt P15036 1-469); settings: protein: recombinant; tags: N-terminal GST; dsDNA, one strand shown
# T8 sequence: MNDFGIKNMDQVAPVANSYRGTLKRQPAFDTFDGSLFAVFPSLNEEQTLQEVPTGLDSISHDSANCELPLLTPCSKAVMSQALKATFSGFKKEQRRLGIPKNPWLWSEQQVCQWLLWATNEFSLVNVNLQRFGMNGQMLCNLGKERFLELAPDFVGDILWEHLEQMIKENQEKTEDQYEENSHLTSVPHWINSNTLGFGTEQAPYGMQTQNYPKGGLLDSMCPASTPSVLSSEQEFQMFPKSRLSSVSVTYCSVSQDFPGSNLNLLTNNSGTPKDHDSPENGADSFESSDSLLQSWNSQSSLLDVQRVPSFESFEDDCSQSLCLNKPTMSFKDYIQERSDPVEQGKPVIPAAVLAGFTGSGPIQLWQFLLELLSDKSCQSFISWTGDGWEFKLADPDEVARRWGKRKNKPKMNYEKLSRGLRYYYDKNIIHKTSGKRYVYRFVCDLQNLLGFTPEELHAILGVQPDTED
# How it was run: as §1
# SPDEF = molecular target: T9, SPDEF (Homo sapiens, UniProt O95238 1-335); settings: protein: recombinant; tags: N-terminal GST; dsDNA, one strand shown
# T9 sequence: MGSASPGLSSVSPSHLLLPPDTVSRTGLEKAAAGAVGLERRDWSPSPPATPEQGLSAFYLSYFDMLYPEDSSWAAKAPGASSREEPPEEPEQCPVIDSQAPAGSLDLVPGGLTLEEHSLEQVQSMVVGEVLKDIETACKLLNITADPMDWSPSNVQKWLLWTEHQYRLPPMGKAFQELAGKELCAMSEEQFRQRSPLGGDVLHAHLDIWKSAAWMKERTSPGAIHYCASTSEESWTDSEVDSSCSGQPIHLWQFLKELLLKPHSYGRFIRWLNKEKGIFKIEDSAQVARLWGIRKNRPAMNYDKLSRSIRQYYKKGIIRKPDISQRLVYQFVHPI
# How it was run: as §1
# ETV7 = molecular target: T10, ETV7 (Homo sapiens, UniProt Q9Y603 1-341); settings: protein: recombinant; tags: N-terminal GST; dsDNA, one strand shown
# T10 sequence: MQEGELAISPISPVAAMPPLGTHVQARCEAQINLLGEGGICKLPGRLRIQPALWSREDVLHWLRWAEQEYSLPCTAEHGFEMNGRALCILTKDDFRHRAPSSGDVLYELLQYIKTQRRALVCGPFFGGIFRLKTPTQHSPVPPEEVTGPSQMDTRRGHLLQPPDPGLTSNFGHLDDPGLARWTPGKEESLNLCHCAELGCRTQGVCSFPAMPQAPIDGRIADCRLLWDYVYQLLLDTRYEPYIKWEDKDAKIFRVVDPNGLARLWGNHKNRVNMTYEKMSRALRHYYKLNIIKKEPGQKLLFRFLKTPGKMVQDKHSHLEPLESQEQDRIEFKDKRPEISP
# How it was run: as §1
# ELF5 = molecular target: T11, ELF5 (Homo sapiens, UniProt Q9UKW6-2 1-255); settings: protein: recombinant; tags: N-terminal GST; dsDNA, one strand shown
# T11 sequence: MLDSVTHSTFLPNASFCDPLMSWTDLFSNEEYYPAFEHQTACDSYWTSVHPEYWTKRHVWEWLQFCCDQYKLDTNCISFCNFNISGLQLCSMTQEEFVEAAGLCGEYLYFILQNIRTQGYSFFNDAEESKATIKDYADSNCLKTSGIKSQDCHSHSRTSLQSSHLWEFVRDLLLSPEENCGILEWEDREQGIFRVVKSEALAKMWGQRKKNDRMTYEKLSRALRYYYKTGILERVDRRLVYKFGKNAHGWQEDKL
# How it was run: as §1
# ETV6 = ETV6 (Homo sapiens, UniProt P41212 1-452); settings: protein: recombinant; tags: N-terminal GST; dsDNA, one strand shown
# Chain of ETV6 (P41212 whole entry): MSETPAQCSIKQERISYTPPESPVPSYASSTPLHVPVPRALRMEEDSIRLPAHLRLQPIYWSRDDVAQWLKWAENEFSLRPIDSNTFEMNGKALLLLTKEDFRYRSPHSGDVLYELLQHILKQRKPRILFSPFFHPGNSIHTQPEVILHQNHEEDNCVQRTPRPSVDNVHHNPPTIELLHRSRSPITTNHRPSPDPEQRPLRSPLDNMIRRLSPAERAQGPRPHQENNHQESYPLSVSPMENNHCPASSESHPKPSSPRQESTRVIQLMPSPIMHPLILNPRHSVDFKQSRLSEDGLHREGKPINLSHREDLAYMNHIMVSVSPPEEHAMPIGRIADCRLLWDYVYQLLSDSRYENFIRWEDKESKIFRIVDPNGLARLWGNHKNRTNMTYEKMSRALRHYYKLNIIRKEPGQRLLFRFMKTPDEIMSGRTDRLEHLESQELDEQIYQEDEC
# How it was run: as §1
sequence,measurement,setting,value
TCGAAT,binding signal,FEV,"1.03 fold enrichment (6-mer frequency, TF over GST control)"
same,binding signal,ETV5,"1.15 fold enrichment (6-mer frequency, TF over GST control)"
same,binding signal,HSF1,"2.2 fold enrichment (6-mer frequency, TF over GST control)"
same,binding signal,SPIC,"1.03 fold enrichment (6-mer frequency, TF over GST control)"
same,binding signal,ELF4,"1.1 fold enrichment (6-mer frequency, TF over GST control)"
same,binding signal,ELK4,"1.33 fold enrichment (6-mer frequency, TF over GST control)"
same,binding signal,ETV2,"1.03 fold enrichment (6-mer frequency, TF over GST control)"
same,binding signal,ELF3,"1.11 fold enrichment (6-mer frequency, TF over GST control)"
same,binding signal,CRX,"1.38 fold enrichment (6-mer frequency, TF over GST control)"
same,binding signal,ETV1,"1 fold enrichment (6-mer frequency, TF over GST control)"
same,binding signal,ERF,"1.13 fold enrichment (6-mer frequency, TF over GST control)"
same,binding signal,ETV3L,"1.09 fold enrichment (6-mer frequency, TF over GST control)"
same,binding signal,ETS2,"1.06 fold enrichment (6-mer frequency, TF over GST control)"
same,binding signal,SPDEF,"1.09 fold enrichment (6-mer frequency, TF over GST control)"
same,binding signal,ETV7,"1.23 fold enrichment (6-mer frequency, TF over GST control)"
same,binding signal,ELF5,"1.02 fold enrichment (6-mer frequency, TF over GST control)"
same,binding signal,ETV6,"1.13 fold enrichment (6-mer frequency, TF over GST control)"
